Source: PubChem
Shown is part of a subset that was picked to be rich in hits.
IMPase cell inh: IMPase inhibition in cells; 120,000 tested, under 10 active; inhibition (IP1 accumulation), % at 46.1 µM; AID 901; P97697; CHO-M1 cells, IP1 accumulation, HTRF TR-FRET ratio; active = well fitted curve in the direction sought with a large enough effect in the signal ratio, not every such curve was filed as active; inconclusive = small, poorly fitted or top-dose-only effect, or a change in a side signal; inactive = no such curve, though single readings can be large or run the other way; the % refers to the signal ratio;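 note: cells stimulated with carbachol in lithium chloride buffer; higher means more IMPase inhibition seen as more IP1 and lower FRET ratio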
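The IP-One HTRF competitive assay in carbachol-stimulated CHO-M1 cells quantifies cellular IP1. Compounds spanned up to 46 uM final, and activity is expressed as AC50 from concentration-response fits of the ratio and donor data.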
ALOX12 inhib: 12-hLO (ALOX12) enzyme inhibition | P18054 | purified 12-hLO, xylenol orange hydroperoxide absorbance | 150,000 compounds, 0.12% hits | Potency, µM (series often up to 57.1 µM), hits mostly inhibitors; note: nearly all actives have a fitted effect of over 55% in size
Target sequence (P18054 whole entry, looked up): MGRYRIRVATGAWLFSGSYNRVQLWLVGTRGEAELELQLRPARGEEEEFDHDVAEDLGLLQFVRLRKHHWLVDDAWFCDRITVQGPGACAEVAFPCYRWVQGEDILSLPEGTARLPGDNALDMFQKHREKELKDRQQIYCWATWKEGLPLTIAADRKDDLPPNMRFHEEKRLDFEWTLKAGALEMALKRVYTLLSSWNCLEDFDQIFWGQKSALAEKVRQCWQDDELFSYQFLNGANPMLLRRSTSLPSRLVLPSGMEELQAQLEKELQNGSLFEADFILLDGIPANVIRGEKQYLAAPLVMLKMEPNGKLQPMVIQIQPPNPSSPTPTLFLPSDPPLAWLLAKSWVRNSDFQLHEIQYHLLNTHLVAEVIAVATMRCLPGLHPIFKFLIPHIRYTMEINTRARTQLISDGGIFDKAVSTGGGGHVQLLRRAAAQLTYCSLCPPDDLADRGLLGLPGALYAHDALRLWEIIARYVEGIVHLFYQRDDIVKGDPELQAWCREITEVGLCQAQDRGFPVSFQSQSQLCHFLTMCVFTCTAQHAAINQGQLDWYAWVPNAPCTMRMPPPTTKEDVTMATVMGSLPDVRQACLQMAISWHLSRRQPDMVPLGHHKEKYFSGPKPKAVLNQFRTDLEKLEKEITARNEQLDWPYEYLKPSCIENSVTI
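150 nM 12hLO, 25 mM Hepes pH 7.0 + 0.01% Triton X-100; cpd preinc 15 min RT; 40 uM arachidonic acid, 30 min RT; Fe-XO 30 min; A573/A405 ratio as read-out.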
PNC inhibitor: blocks assembly of the perinucleolar compartment. PC3M PTB-GFP, PNC prevalence imaging, 16 h; active compounds read low. activity change (PNC), negative = inhibition, % at 10 µM. 140,000 compounds, 3.1% hits. AID 2417;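 active = readout at or below -70, meaning at least 70% loss of cells showing the perinucleolar compartment, a nuclear body marking cancer cells; inconclusive = readout between -30 and a set limit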
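PC3M cells stably expressing PTB-GFP, 750–1000 cells/well, treated 16 h at 37 °C with compound (23 nl of library stock), in duplicate. After paraformaldehyde fixation and Hoechst stain, imaged at 20x; PNC prevalence scored by image analysis.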
IMPase Li inh: cell-permeable IMPase inhibitors with lithium potentiation; CHO-M1 cells, IP1 TR-FRET (IP-One), carbachol + lithium; Potency, µM (titrated, usually from 59.4 µM), actives largely listed as inhibitors; 210,000 compounds, 0.35% hits;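 note: IP1 builds up when IMPase is blocked and the TR-FRET signal falls; nearly all actives have a fitted effect of over 50% in size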
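CHO-M1, 2000 cells/well, 16–30 h culture; cpd + low Li+, 30 min 37C; lysis with d2-IP1/Eu-anti-IP1 Ab, 10 min RT; TR-FRET 665/620 ratio and 620 channel; AC50 via Hill.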
Numbers stand for hits; n = inactive; u = inconclusive; x = no result shown; ! = repeats disagree; [ ] = dose if it differs, or a comment. Unless noted, calls come from the whole dose curve; as a rule, active = well fitted curve in the direction sought with a large enough effect; inconclusive = small, poorly fitted or top-dose-only effect, or another doubt; inactive = no such curve, though single readings can be large; an effect the other way counts as inactive or inconclusive.

SMILES	IMPase cell inh	ALOX12 inhib	PNC inhibitor	IMPase Li inh
CCCOc1ccc(NC(=O)C2CC(=O)N(C)C(=Nc3cccc(OC)c3)S2)cc1 (stereo unspecified)	x	x	x	n
CC1CCC(O)([C@](C)(C(=O)O)c2ccccc2)CC1 (stereo partly specified)	x	n[11.4 µM]	x	n
CCOC(=O)C(=O)Nc1nnc(CCc2ccccc2)s1	n	n	-100	n
CCN(CC)S(=O)(=O)c1cccc(C(=O)NC(C(=O)NC2=NCCS2)C(C)C)c1 (stereo unspecified)	n	n	-116	n
O=C(COC(=O)CCCN1C(=O)c2cccc3cccc(c23)C1=O)Nc1cccc(C(F)(F)F)c1	x	n	-106	n
CC(=O)c1c(C)cc(C)c(CSc2nc(C)cc(=O)[nH]2)c1C	n	n	-112	n
CCc1ccc(OCC(=O)NNC(=O)c2nn(CC)c(=O)c3ccccc23)cc1	x	x	x	n
CCCCNc1nc2c(S(=O)(=O)c3ccccc3)nnn2c2ccccc12	x	x	x	8.91µM
COc1ccc(CC/C(C)=N\NC(N)=O)cc1	x	n	-105.3	n
CCc1cc(SC#N)cc(C)c1NC(=O)CCl	x	n	n	n
COc1ccc2[nH]c(=O)c(CN(C(=O)c3cccnc3)c3ccccc3)cc2c1	n	n	n	n
COC(=O)C1CCN(S(C)(=O)=O)CC1	n	n	-100	n
COc1ccc(CNC(=O)CCS(=O)(=O)c2cc(Br)cc3c2N(C(=O)C2CC2)CC3)cc1	n	x	x	x
Cc1ccc(C(=O)NC(=S)Nc2cccc(-c3nc4ccccc4s3)c2)cc1	n	n	-112.5	n
CCn1c(COc2ccc(C)cc2)nnc1SCC(=O)NNC(=O)c1ccc(OC)cc1	x	n	-83	n
Cn1c(C(=O)NCCc2c[nH]c3ccccc23)cc2sccc21	n	n	-81	n
COCCNC(=O)c1cc2cc(Cl)cc(Cl)c2oc1=O	x	x	x	n
O=C(NCc1ccccc1)C(c1ccccc1)N(Cc1ccc2c(c1)OCO2)C(=O)Cc1cccs1 (stereo unspecified)	n	n	-108	n
COc1ccc(C(=O)NCc2nnc(SCC(=O)N3CCc4ccccc43)n2Cc2ccccc2)cc1	x	n	-100	n
CCNc1nc2ccccc2[nH]1	n	n	-108.9	n
O=C1CC(C(=O)Nc2ccc(Cl)cc2[N+](=O)[O-])C2(CCCCC2)O1 (stereo unspecified)	x	n	-84	n
COc1cc2c(-c3ccccc3Cl)nc3c(c(C)nn3-c3ccccc3)c2cc1OC	n	x	x	x
COc1ccc2oc(-c3ccccc3)c(OC)c(=O)c2c1	n	n	x	n
O=C(Nc1ccccc1)Nc1nnc(CSCc2ccccc2Cl)s1	n	n	-88	n
NC(=S)c1cc2ccc(O)cc2oc1=O	u	n	n	3.2µM
SMILES	IMPase cell inh	ALOX12 inhib	PNC inhibitor	IMPase Li inh
CCOC(=O)c1c(C)nc(C)c(C(=O)OCC)c1-c1ccccc1	n	n	n	n
C[N+](C)(CC#Cc1ccccc1)CC(=O)c1ccccc1	x	n	u	n
NCS(=O)(=O)O	x	n[11.4 µM]	x	n
COC(CNC(=O)c1ccc2c(c1)nc(C)n2-c1cccc(F)c1)OC	n	n	n	n
CCc1noc(C)c1C(=O)Nc1nc(-c2ccc(Cl)cc2Cl)cs1	x	n	n	n
COc1ccc2nc(SCC(C)=O)c(C#N)cc2c1	x	n	u	n
O=c1c2cn[nH]c2[nH]c(=S)n1-c1ccccc1	n	n	u	n
N#Cc1c(-c2ccccc2)nc(SCC(=O)Nc2ccccc2)[nH]c1=O	u	n	n	u
S=c1[nH]nc(-c2ccccc2)n1/N=C/c1ccc(-c2ccccc2Cl)o1	x	n	-100.4	n
CN(C)S(=O)(=O)c1ccc(Cl)c(NC(=O)COC(=O)/C=C/c2ccc(S(=O)(=O)N3CCOCC3)cc2)c1	x	n	n	n
CCOC(=O)CC(=O)Nc1ccc(C(=O)OCC)cc1	n	n	n	n
O=C(CS(=O)(=O)Cc1ccccc1)Nc1nc2c(s1)CCCC2	n	n	u	n
Cc1ccc(S(=O)(=O)Cn2nnnc2C(CC(C)C)N2CCN(C(=O)c3ccco3)CC2)cc1 (stereo unspecified)	x	n	-113	n
CCOc1ccc2nc(C)cc(Nc3cccc([N+](=O)[O-])c3)c2c1	x	n	-101.6	n
Cc1cccc(Nc2nc3c(S(=O)(=O)c4ccccc4)nnn3c3ccccc23)c1	x	n	-90.5	u
O=C(c1cccs1)N(Cc1ccco1)Cc1cc2ccccc2[nH]c1=O	n	n	-117	n
CCCCN1C(=O)Nc2ccccc2S1=O (stereo unspecified)	x	n	-87	n
C[C@]12O[C@H]1[C@@H](O)C(Br)=C(CO)[C@H]2O	x	x	x	n
CCCCC(c1nnnn1CC1CCCO1)N1CCN(Cc2ccccc2)CC1 (stereo unspecified)	n	n	-100	n
CC(C(=O)Nc1cc([N+](=O)[O-])ccc1Cl)N1CCN(c2ccc(O)cc2)CC1 (stereo unspecified)	n	n	-85.2	n
COc1ccc2[nH]c(=O)c(CN(C(=O)c3ccccn3)c3ccccc3)cc2c1	n	n	-92	n
CC1=C(C(=O)OC(C)C)[C@@H](c2ccc(C)o2)NC(=O)N1	x	n	n	n
Cn1c(-c2ccccc2)cc2c3no[n+]([O-])c3ccc21	n	n	u	n
C=C1C[C@]23CC[C@H]4C(CO)(CO)C[C@@H](O)C[C@@]4(C)[C@@H]2CC[C@H]1C3	x	x	x	n
Cc1ccc(-c2cc(C(=O)N/N=C/c3c(C)nn(-c4ccccc4)c3C)n[nH]2)s1	n	n	-115.1	n
SMILES	IMPase cell inh	ALOX12 inhib	PNC inhibitor	IMPase Li inh
CCOC(=O)c1c(C)cccc1OCC(N)=O	n	n	-100.0	n
CCc1nc(SCC(=O)NNC(=O)c2ccc(OC)cc2)c2ccccc2n1	x	x	x	8.9µM
N[C@@H](CCS(=O)O)C(=O)O	x	x	x	n
Cc1ccc(CNC(=O)c2ccc(Cn3c(=O)c4ccccc4n(CC(=O)Nc4ccc(C)cc4C)c3=O)cc2)cc1	n	x	x	x
CCOC(=O)c1cc(-c2ccncc2)nc2c1c(C)nn2-c1ccccn1	n	n	-100.0	n
O=C(O)CSCCc1ccccc1	x	n[11.4 µM]	x	n
COC(=O)c1sccc1N/N=C/c1cccc(OC)c1O	x	n	-116	n
CC(O)Cn1cnc2c1c(=O)n(C)c(=O)n2C (stereo unspecified)	x	n	-115	n
Cc1cc(-c2ccccc2)nc(N/N=C/c2ccco2)n1	n	n	u	n
